In PubChem BioAssay (NCI):
The panel holds about 83,000 compounds, 20% with a hit somewhere; the sample as a whole holds those more often.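 Single-concentration screen, 48 h exposure, 96-well plates. Endpoint: percent growth. Below 10 = active.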 A number with no mark means an inactive call. Active and inactive are the calls of the source.

Tests used:
Assay in all cases: NCI-60 one-dose screen, 48 h (100 = growth as untreated, 0 = no growth, -100 = all killed)
Conditions in all cases: 10 µM unless noted
[1] = tested on: HT29 colon
[2] = tested on: SNB-75 CNS
[3] = tested on: SNB-19 CNS
[4] = tested on: U251 CNS
[5] = tested on: PC-3 prostate
[6] = tested on: SK-MEL-5 melanoma
[7] = tested on: UACC-62 melanoma
[8] = tested on: LOX IMVI melanoma
[9] = tested on: SK-MEL-28 melanoma
[10] = tested on: SK-MEL-2 melanoma
[11] = tested on: EKVX NSCLC
[12] = tested on: SN12C renal
[13] = tested on: UO-31 renal
[14] = tested on: TK-10 renal
[15] = tested on: ACHN renal
[16] = tested on: CAKI-1 renal
[17] = tested on: A498 renal
[18] = tested on: CCRF-CEM leukemia
[19] = tested on: MOLT-4 leukemia

SMILES | growth [1] | growth [2] | growth [3] | growth [4] | growth [5] | growth [6] | growth [7] | growth [8] | growth [9] | growth [10] | growth [11] | growth [12] | growth [13] | growth [14] | growth [15] | growth [16] | growth [17] | growth [18] | growth [19]
Cc1nn(-c2ccccc2)c2ncnc(N/N=C/c3cccc(O)c3)c12 | 81% | 33.2% | 49% | 40.8% | 42.6% | 30.5% | 32.7% | 29% | 54.2% | 22.6% | 81.6% | 44.4% | 40.7% | 56.4% | 50.6% | 48.7% | 48.2% | 27% | 22%
CCN1CCN(Cc2ccc(C(=O)Nc3ccc(C)c(Oc4ccc(-c5[nH]nc6ncnc(N)c56)cc4)c3)cc2C(F)(F)F)CC1 | 17% | 95.8% | 101% |  | 70.7% | 76.1% | 89.1% | 57.2% | 75.4% | 90% | 106% | 86.5% | 84.4% | 117% | 91.9% | 88.3% | 98.4% | 31% | 67.4%
C=C(C)[C@@H]1CC[C@]2(COC)CC[C@]3(C)[C@H](CC[C@@H]4[C@@]5(C)CCCNC(C)(C)[C@@H]5CC[C@]43C)[C@@H]12 | 13.7% | 76.3% | 66.5% | 22.2% | 39.5% | 48.1% | 75.2% | -90.8% (active) | -61.2% (active) | 84.6% | 53.9% | 73.6% | 60.8% | 79.6% | 67% | 19% | 62.3% | -10.1% (active) | -32.3% (active)
Nn1c(N/N=C/c2nc3ccccc3s2)n[nH]c1=S | 112% | 51.5% | 104% | 113% | 97.8% | 100% | 92.1% | 102% | 114% | 107% | 64.9% | 86.3% | 58% | 88.3% | 98% | 66.7% | 77.5% |  | 115%
COc1ccc([C@H]2[C@H](O)C(=O)N2c2cc(OC)c(OC)c(OC)c2)cc1F | -26% (active) | 19% | 27.7% | 7.47% (active) | 19.8% | -30.9% (active) | 33.3% | -6.07% (active) | 63% | -43.3% (active) | 44.7% | 27.3% | 34.2% | 86.2% | 24.6% | 29.6% | -26.1% (active) |  | 15.2%
O=C(Cn1cc(-c2ccccc2)nn1)Nc1nc(-c2ccc(Cl)cc2)cs1 | 102% | 103% | 94.7% | 105% | 101% | 94.5% | 76.1% | 101% | 108% | 103% | 98% | 96.2% | 91% | 76.1% | 112% | 107% | 80.7% | 103% | 97.8%
C=CC(=O)N1CC=C(c2cc3c(N[C@H](C)c4ccccc4)ncnc3[nH]2)CC1 | 54% | -0.73% (active) | 91.9% | 94.6% | 82.7% | 95.5% | 85.5% | 56.2% | 104% | 106% | 30.5% | 22.4% | 19% |  | 15.1% | 11.3% | -17.4% (active) |  | 97.8%
COc1cc(/C=C2\C(=O)Nc3cc(Cl)ccc32)ccc1OCc1ccc(F)cc1 | 105% | 104% | 104% | 111% | 87% | 99% | 88.8% | 93.5% | 105% | 99.8% | 76.5% | 95.9% | 79.8% | 185% |  |  | 94.2% |  | 100%
CN(C)CCNC(=O)c1ccc(-c2nc3ccc4[nH]ncc4c3c3c2CCC3)cc1 | 12.6% | 40.3% | 9.44% (active) | 25.3% | 3.49% (active) | 7.44% (active) | 15.8% | -61% (active) | 21.9% | -22.8% (active) | 15.3% | 7.23% (active) | 18.2% | 22.1% | 12.8% |  | -63.6% (active) | 3.51% (active) | 7.28% (active)
COc1ccc(OC)c(-c2nc(SCC(=O)c3ccc(Br)cc3)nc(Nc3ccc(S(N)(=O)=O)cc3)c2C#N)c1 | 27.2% | 22.1% | 49.9% | 37.6% | 35.3% | 56.1% | 42.7% | 32.6% | 57.7% | 30.4% | 63.7% | 49.1% | 59.2% |  | 55.9% | 34.4% | 26.4% | 35.4% | 28.5%
CNC(=O)c1cc(Oc2ccc3nc(NC(=O)c4cc(N5CCOCC5)cc(C(F)(F)F)c4)sc3c2)ccn1 | 62.3% | 71.6% | 92.9% | 72.3% | 46.7% |  | 72.4% | 83.5% | 81.1% |  | 70.7% | 83.1% | 87.8% | 92.3% | 87.9% | 82.2% |  |  | 65.5%
CCn1c(SCC(=O)Nc2cccc(C(=O)/C=C/c3cc(OC)c(OC)c(OC)c3)c2)nc2ccccc2c1=O | 1.12% (active) | -4.22% (active) | 39.9% | 30.1% | 46.8% | 33.9% | 41.2% | -73.6% (active) | 77% | 109% | 68.6% | 37.6% | 37.5% | 132% | 41.7% | 45.4% | 71.3% | 4.6% (active) | 22.4%
O=C(Nc1ccc(N=Cc2c(O)[nH]c3ccccc23)cc1)Nc1nccs1 | 17.9% | 33.4% | 31% | 42% | 68.6% | 26.8% | 24.9% | 35.1% | 61.3% | 62.1% | 34.6% | 68% | 48.4% | 75.7% | 40.7% | 32.9% | -7.94% (active) |  | 32.2%
COc1cccc2cc(-c3cc4ccccc4[nH]3)/c(=N\NC(=O)c3ccc(Cl)cc3)oc12 | 67% |  | 47.4% | 34.6% | 35.3% | 48.4% | 16.1% |  | 42.6% | 68.3% | 33.8% | 43% | 28% | 46.7% | 17.3% | 30.7% |  | 16.6% | 15.5%
COCCNc1ccc2ncc(C#Cc3cncc(C(=O)Nc4ccc(CN5CCN(C)CC5)c(C(F)(F)F)c4)c3)n2n1 | -22.6% (active) | -71.5% (active) | -12% (active) | -38.2% (active) | -25.3% (active) | -93.7% (active) | -62.4% (active) | -87.8% (active) | -22.9% (active) | -90.5% (active) | -23.2% (active) | -6.14% (active) | -40% (active) | -43.3% (active) | 1.57% (active) | -40.3% (active) | -98% (active) | 11.2% | 5.84% (active)
Nc1cc(F)ccc1NC(=O)c1ccc(NC(=O)C/C=C/c2cccnc2)cc1 | 24.5% | 51.3% |  | 34.1% | 36.6% | 49.7% | 42.1% | 39.7% | 49.4% | 41.3% | 73% | 29.5% | 52.6% | 52.9% | 55.9% | 66.4% | 43.2% | 24.6% | 40.7%
CCOC(=O)C1=NNC(c2ccc(Cl)cc2)C1C(=O)N1C(=S)NC(=O)C1CC(C)C (stereo not given) | 116% | 100% | 98.3% |  | 96.8% | 106% | 94.2% | 103% |  | 110% | 84.5% | 99.4% | 81.4% | 164% | 93.3% | 85.2% | 95% | 100% | 89.5%
C#C[C@]1(O)CC[C@H]2[C@@H]3CC=C4c5sc(-c6ccc7c(c6)OCO7)nc5CC[C@]4(C)[C@H]3CC[C@@]21C | 8.04% (active) | -3.43% (active) | 15.5% | -24.5% (active) | -23.7% (active) | 50.5% | -35.5% (active) | -40.1% (active) | -39.7% (active) | 28.9% | 34.5% | 22.3% | 51.9% | 13.3% | 13% | 44.4% | 48.8% | 30.6% | 8.06% (active)
CNC(=O)c1cc(N2CCc3cc(NC(=O)Nc4ccc(Cl)c(C(F)(F)F)c4)ccc32)ccn1 | 61.2% | 93.3% | 61.4% | 52.4% | 29% | 46.6% | 51.8% | 64.7% | 66.9% | 88.5% | 55.1% | 65.2% | 68.4% | 86.6% | 38.1% | 53.9% | 80.3% | 48.4% | 35.6%
